The text below walks through data of PubChem BioAssay (EPA / NIEHS).

Activity calls are given as the source filed them. The calls were made as follows: active = hit-call score of the fitted dose curve at least 0.9, where 1 is the maximum; inactive = score below 0.9.

A short description of test [1]: ATG_E_Box_CIS: Attagene CIS-FACTORIAL HepG2 Assay for human Enhancer Box (E-box) (AID 2282936). Particulars: HepG2 E-box cis-reporter transcription, actives raise or lower the signal. A digest of the protocol: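 Measured 24 h post-dosing in HepG2 cells transfected with multiple cis-regulated reporter units, signal being reporter mRNA induction detected by fluorescent RT-PCR with capillary electrophoresis; gain or loss fitted against DMSO.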

Test [2] in a line: ATG_M_61_CIS: Attagene CIS-FACTORIAL HepG2 Assay for M61 Transcription Factor (Internal Marker) (AID 2282937). Particulars: HepG2 Attagene CIS-FACTORIAL M61 internal marker reporter; actives raise or lower the signal. The procedure, abridged: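 HepG2 cells transiently transfected with multiplexed cis-promoter reporter units reporting endogenous transcription factor activity, measured 24 h after dosing. Reporter mRNA quantified by RT-PCR and capillary electrophoresis; bidirectional fit against DMSO baseline.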

Test [3] in a line: ATG_EGR_CIS: Attagene CIS-FACTORIAL HepG2 Assay for human Early Growth Response 1 (EGR1) (AID 2282938). The conditions noted are these: HepG2 Attagene CIS-FACTORIAL EGR reporter mRNA; actives raise or lower the signal. The procedure, abridged:
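HepG2 cells transiently transfected with cis-element-driven multiplexed reporter units, dosed for 24 h. EGR1-element reporter mRNA quantified by RT-PCR, 6-FAM labelling, HpaI digestion and capillary electrophoresis; bidirectional fit versus DMSO.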

Test [4] can be described thus: ATG_M_19_CIS: Attagene CIS-FACTORIAL HepG2 Assay for M19 Transcription Factor (Internal Marker) (AID 2282939). Particulars: HepG2 Attagene CIS-FACTORIAL M19 internal marker reporter; actives raise or lower the signal. A digest of the protocol:
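Readout: fluorescent reporter-transcript fragments by capillary electrophoresis after RT-PCR. Human HepG2 liver cells carried transfected MRTU constructs reporting endogenous transcription-factor activity; exposure 24 h. Gain or loss of signal fitted relative to DMSO.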

A short description of test [5]: ATG_ERE_CIS: Attagene CIS-FACTORIAL HepG2 Assay for Estrogen Response Element (ERE) (AID 2282940). Particulars: HepG2 ERE cis-reporter, Attagene RNA transcript; actives raise or lower the signal. A digest of the protocol: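 Readout: reporter mRNA induction by RT-PCR, FAM-labelled primer extension, HpaI digestion and capillary electrophoresis, 24 h after dosing transfected HepG2 cells. Endogenous transcription factors act on cis-element-regulated reporters. Gain or loss fitted against DMSO.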

A short description of test [6]: ATG_Ets_CIS: Attagene CIS-FACTORIAL HepG2 Assay for human Erythroblast Transformation Specific (ETS) (AID 2282941). The conditions noted are these: HepG2 ETS cis-reporter transcription, actives raise or lower the signal. A digest of the protocol: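 RT-PCR/capillary electrophoresis fluorescence read-out of reporter mRNA; HepG2 transient multi-reporter transfection; 24 h compound exposure; gain or loss of signal fitted bidirectionally relative to DMSO.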

For test [7], the target named is Hepatocyte nuclear factor 3-beta (Homo sapiens) (UniProt Q9Y261). Kind of test: ATG_FoxA2_CIS: Attagene CIS-FACTORIAL HepG2 Assay for human Forkhead box A2 (FOXA2) (AID 2282942). Particulars: HepG2 cis-reporter transcription factor activity, 24 h; actives raise or lower the signal. The procedure, abridged:
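HepG2 transiently transfected with a multiplexed cis-promoter reporter library read endogenous FOXA2 activity. After 24 h compound exposure, reporter mRNA was quantified by RT-PCR, HpaI digestion and capillary electrophoresis. Bidirectional fit against DMSO.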

Test [8] in a line: ATG_FoxO_CIS: Attagene CIS-FACTORIAL HepG2 Assay for human Forkhead box O (FoxO) (AID 2282943). The conditions noted are these: HepG2 Attagene cis-reporter, FoxO element, mRNA; actives raise or lower the signal. A digest of the protocol: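 HepG2 cells transiently transfected with cis-promoter-driven multiple reporter transcription units; 24 h after chemical dosing, reporter mRNA quantified by RT-PCR, fluorescent primer extension, HpaI digestion and capillary electrophoresis. Bidirectional fitting versus DMSO baseline.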

A short description of test [9]: ATG_GATA_CIS: Attagene CIS-FACTORIAL HepG2 Assay for human GATA Binding Protein (AID 2282944). The conditions noted are these: HepG2 GATA cis-element reporter, Attagene multiplex mRNA; actives raise or lower the signal. A digest of the protocol: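 Read-out: fluorescent reporter mRNA fragments resolved by capillary electrophoresis after RT-PCR. Human liver HepG2 cells carried transiently transfected cis-regulated reporter constructs; chemicals incubated 24 h; gain or loss of signal fitted relative to DMSO.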

The nature of test [10]: ATG_GLI_CIS: Attagene CIS-FACTORIAL HepG2 Assay for human Zinc Finger Protein GLI1 (AID 2282945). The conditions noted are these: HepG2, Attagene cis-factorial reporter mRNA, GLI element; actives raise or lower the signal. The procedure, abridged: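 HepG2 cells transiently transfected with cis-promoter multiplexed reporter units report endogenous transcription factor activity. After 24 h chemical exposure, reporter mRNA was quantified by RT-PCR, 6-FAM labelling, HpaI digestion and capillary electrophoresis, with bidirectional fitting against DMSO.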

The target in test [11] is Bile acid receptor (Homo sapiens) (UniProt Q96RI1). The test is described as follows: ATG_IR1_CIS: Attagene CIS-FACTORIAL HepG2 Assay for human Nuclear Receptor Subfamily 1 Group H Member 4 (NR1H4), IR1 submotif (AID 2282946). Particulars: IR1 reporter transcription, actives raise or lower the signal. The procedure, abridged:
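Readout: reporter transcript levels by RT-PCR with fluorescent capillary electrophoresis, from HepG2 cells transiently transfected with multiplexed cis-regulated reporters and dosed 24 h. Gain- or loss-of-signal fitted versus DMSO negative control.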

The nature of test [12]: ATG_GRE_CIS: Attagene CIS-FACTORIAL HepG2 Assay for human Glucocorticoid Response Elements (GRE) (AID 2282947). Particulars: HepG2 GRE cis-reporter, Attagene multiplex mRNA; actives raise or lower the signal. A digest of the protocol: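 HepG2, transient cis-reporter transfection, 24 h. Reporter mRNA: RT-PCR then CE, fluorescence. Fit both directions vs DMSO.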
A short description of test [13]: ATG_ISRE_CIS: Attagene CIS-FACTORIAL HepG2 Assay for human Interferon Regulatory Factor 1 (IRF1) binding to an Interferon-Stimulated Response Element (ISRE) (AID 2282948). Particulars: HepG2 ISRE cis-reporter (Attagene), mRNA transcription readout; actives raise or lower the signal. The procedure, abridged: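 Read-out: fluorescent RT-PCR products resolved by capillary electrophoresis, reporting endogenous transcription factor activity via ISRE-driven reporter mRNA in transfected HepG2 cells dosed for 24 h; gain or loss fitted relative to DMSO.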

A short description of test [14]: ATG_M_32_CIS: Attagene CIS-FACTORIAL HepG2 Assay for M32 Transcription Factor (Internal Marker) (AID 2282949).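 Also: background control marker of the multiplexed CIS panel rather than a real target.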 Particulars: HepG2 Attagene cis-factorial M32 reporter, mRNA; actives raise or lower the signal. The procedure, abridged:
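Using DMSO as baseline, bidirectional curve fits were applied to reporter mRNA signals. These came from transiently transfected HepG2 cells exposed for 24 h, with RNA analysed by RT-PCR, FAM primer extension, HpaI digestion and CE.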

Test [15] is described as follows: ATG_M_06_CIS: Attagene CIS-FACTORIAL HepG2 Assay for M06 Transcription Factor (Internal Marker) (AID 2282950). The conditions noted are these: HepG2 Attagene CIS-FACTORIAL M06 internal marker reporter; actives raise or lower the signal. The procedure, abridged:
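Terse: HepG2, transient MRTU transfection (FuGene 6), 24 h dosing; total RNA, oligo(dT) RT, PCR, FAM label, HpaI cut, capillary electrophoresis; bidirectional fit vs DMSO baseline; background-control endpoint.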

Test [16] addresses Hypoxia-inducible factor 1-alpha (Homo sapiens) (UniProt Q16665). Kind of test: ATG_HIF1a_CIS: Attagene CIS-FACTORIAL HepG2 Assay for human Hypoxia Inducible Factor 1 (HIF1A) (AID 2282951). Particulars: HepG2 Attagene cis-factorial HIF1a reporter transcription; actives raise or lower the signal. The procedure, abridged:
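HepG2 cells transiently transfected with multiple cis-regulated reporter transcription units measure endogenous transcription factor activity. After 24 h exposure, reporter mRNA is quantified by RT-PCR with 6-FAM labelling, HpaI digestion and capillary electrophoresis. Bidirectional fitting against DMSO.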

Test [17] deals with Hepatocyte nuclear factor 6 (Homo sapiens) (UniProt Q9UBC0). Kind of test: ATG_HNF6_CIS: Attagene CIS-FACTORIAL HepG2 Assay for human Hepatocyte Nuclear Factor 6 (HNF6) (AID 2282952). Particulars: HepG2 Attagene cis-factorial HNF6 reporter transcription; actives raise or lower the signal. The procedure, abridged: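 Twenty-four-hour chemical treatment of reporter-transfected HepG2 cells precedes RNA isolation, DNase-treated reverse transcription and PCR of reporter sequences. Labelled fragments are sized by capillary electrophoresis and fitted bidirectionally versus DMSO.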

The nature of test [18]: ATG_MRE_CIS: Attagene CIS-FACTORIAL HepG2 Assay for human Metal Responsive Element (MRE) (AID 2282954). The conditions noted are these: HepG2 MRE cis-reporter transcription, Attagene multiplex; actives raise or lower the signal. The procedure, abridged: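 Readout: capillary electrophoresis of 6-FAM-labelled, HpaI-digested RT-PCR reporter products. System: HepG2 cells carrying transient multiplexed cis reporters, dosed 24 h. Analysis: bidirectional fit, DMSO baseline.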

Test [19] in a line: ATG_PBREM_CIS: Attagene CIS-FACTORIAL HepG2 Assay for human Phenobarbital-responsive Enhancer Module (PBREM) (AID 2282955). Particulars: HepG2 PBREM cis-reporter, Attagene multiplexed transcription; actives raise or lower the signal. A digest of the protocol: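 HepG2 cells transiently transfected with multiple cis-regulated reporter units measure endogenous transcription factor activity; 24 h compound exposure. Reporter mRNA quantified by RT-PCR, fluorescent labelling, HpaI digestion and capillary electrophoresis; bidirectional fit versus DMSO.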

In test [20] the target is Heat shock factor protein 1 (Homo sapiens) (UniProt Q00613). The test is described as follows: ATG_HSE_CIS: Attagene CIS-FACTORIAL HepG2 Assay for human Heat Shock Transcription Factor 1 (HSE) (AID 2282953). The conditions noted are these: HepG2 HSE cis-reporter, Attagene RNA transcription; actives raise or lower the signal. The procedure, abridged: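 Read-out: fluorescence of reporter-specific RT-PCR fragments separated by capillary electrophoresis. HepG2 carrying transfected cis-element reporter units; 24 h dosing; activity fitted in both directions relative to DMSO baseline.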
Chain of Heat shock factor protein 1 (Homo sapiens) (Q00613 whole entry, looked up, the tested form may be a part): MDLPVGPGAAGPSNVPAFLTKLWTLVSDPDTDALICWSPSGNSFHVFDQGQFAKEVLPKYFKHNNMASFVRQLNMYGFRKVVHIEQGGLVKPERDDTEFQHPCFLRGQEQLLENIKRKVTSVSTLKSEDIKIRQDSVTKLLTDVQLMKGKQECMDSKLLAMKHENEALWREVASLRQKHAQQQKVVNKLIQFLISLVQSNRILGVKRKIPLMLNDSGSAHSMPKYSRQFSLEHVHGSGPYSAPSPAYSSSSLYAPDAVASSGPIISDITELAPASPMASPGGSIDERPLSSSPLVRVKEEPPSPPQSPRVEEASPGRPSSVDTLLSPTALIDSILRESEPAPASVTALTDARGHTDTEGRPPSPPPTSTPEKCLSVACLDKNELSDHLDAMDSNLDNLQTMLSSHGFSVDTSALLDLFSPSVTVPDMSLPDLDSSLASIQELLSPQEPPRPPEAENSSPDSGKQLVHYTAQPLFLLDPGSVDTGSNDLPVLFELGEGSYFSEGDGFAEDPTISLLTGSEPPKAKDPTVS

Chain of Hypoxia-inducible factor 1-alpha (Homo sapiens) (Q16665 whole entry, looked up): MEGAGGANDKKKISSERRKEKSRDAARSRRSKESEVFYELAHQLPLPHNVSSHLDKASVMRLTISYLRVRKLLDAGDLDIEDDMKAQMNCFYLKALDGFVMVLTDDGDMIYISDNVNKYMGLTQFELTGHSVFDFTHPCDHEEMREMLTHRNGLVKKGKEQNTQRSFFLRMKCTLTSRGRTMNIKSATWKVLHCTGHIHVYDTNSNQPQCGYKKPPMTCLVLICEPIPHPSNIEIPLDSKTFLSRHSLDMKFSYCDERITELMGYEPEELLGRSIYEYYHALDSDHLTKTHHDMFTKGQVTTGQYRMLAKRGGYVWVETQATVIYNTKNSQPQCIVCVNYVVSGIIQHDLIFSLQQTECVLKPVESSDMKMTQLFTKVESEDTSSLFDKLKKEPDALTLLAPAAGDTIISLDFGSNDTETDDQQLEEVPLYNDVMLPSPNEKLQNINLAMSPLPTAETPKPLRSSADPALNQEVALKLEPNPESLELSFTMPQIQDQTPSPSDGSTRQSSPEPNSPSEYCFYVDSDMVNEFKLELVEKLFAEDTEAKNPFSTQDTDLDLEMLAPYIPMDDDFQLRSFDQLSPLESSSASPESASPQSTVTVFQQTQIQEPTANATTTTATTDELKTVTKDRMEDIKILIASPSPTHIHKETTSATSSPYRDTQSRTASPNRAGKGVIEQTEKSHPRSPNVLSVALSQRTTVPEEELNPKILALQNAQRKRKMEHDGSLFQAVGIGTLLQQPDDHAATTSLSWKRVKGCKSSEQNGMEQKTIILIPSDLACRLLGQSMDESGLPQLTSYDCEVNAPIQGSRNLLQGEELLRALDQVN
Chain of Bile acid receptor (Homo sapiens) (Q96RI1 whole entry, looked up): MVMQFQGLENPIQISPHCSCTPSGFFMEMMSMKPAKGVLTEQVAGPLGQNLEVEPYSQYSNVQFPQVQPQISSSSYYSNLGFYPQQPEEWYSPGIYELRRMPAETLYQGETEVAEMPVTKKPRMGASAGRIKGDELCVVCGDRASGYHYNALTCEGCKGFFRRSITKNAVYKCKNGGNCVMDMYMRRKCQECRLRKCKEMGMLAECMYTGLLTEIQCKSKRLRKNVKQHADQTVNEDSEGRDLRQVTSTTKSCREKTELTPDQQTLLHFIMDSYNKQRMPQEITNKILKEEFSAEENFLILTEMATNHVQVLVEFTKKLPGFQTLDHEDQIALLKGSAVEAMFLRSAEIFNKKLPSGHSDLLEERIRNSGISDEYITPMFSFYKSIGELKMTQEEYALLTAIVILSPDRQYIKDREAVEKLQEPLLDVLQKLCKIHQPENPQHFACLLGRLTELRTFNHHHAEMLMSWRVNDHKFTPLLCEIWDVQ
Chain of Hepatocyte nuclear factor 3-beta (Homo sapiens) (Q9Y261 whole entry, looked up): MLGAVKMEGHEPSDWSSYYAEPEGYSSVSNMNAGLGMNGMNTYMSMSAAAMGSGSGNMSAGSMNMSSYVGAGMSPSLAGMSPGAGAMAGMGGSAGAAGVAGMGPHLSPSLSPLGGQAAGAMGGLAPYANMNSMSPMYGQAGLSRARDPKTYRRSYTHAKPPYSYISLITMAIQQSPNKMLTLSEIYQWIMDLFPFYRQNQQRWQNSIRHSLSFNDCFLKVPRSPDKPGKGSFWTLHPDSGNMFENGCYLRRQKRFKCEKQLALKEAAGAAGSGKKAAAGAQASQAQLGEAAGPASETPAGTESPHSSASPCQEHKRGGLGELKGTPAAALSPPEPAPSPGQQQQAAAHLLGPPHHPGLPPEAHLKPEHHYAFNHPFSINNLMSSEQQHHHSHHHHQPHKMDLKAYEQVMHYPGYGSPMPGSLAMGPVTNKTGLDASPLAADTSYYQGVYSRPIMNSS
Chain of Hepatocyte nuclear factor 6 (Homo sapiens) (Q9UBC0 whole entry, looked up, the tested form may be a part): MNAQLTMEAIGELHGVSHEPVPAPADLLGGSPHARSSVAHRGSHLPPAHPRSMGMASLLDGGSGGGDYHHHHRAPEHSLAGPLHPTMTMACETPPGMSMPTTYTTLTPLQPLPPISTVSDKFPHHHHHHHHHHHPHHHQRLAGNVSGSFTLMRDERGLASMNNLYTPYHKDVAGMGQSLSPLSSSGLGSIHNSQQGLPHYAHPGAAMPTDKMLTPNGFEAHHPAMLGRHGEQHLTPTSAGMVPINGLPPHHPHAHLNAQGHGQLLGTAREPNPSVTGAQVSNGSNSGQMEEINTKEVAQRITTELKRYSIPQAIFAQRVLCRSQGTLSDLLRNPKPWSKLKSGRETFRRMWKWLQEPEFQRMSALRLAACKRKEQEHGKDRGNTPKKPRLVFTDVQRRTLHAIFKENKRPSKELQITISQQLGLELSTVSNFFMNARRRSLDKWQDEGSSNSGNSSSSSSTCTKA

As for `COC(=O)CCC(=O)OC`, the outcome in [1], in [2], in test [3], in test [4], in [5] and in test [6] was inactive. The compound was classed as inactive in [7], in test [8], in [9], in test [10], in [11] and in test [12]. Moreover, the call in test [13], in [14], in test [15], in test [16], in [17] and in test [18] was inactive. Besides, in [19], the result was inactive.
`CC1(C)C(=O)NC(=O)N1CO`: the result in test [1], in test [2], in [3], in test [4], in test [6] and in [7] was inactive. Further, the call in test [8], in test [9], in [10], in test [13], in test [14] and in test [15] was inactive. The outcome in test [16], in test [17], in [20], in [18] and in [19] was inactive. Also, in [5], the AC50 is 158 µM (active).
`NC1CCCCC1`: the result in test [1], in [2], in test [3], in test [4], in test [5] and in [6] was inactive. In addition, the call in [7], in test [8], in test [9], in test [10], in test [13] and in test [14] was inactive. Also, the call in test [15], in [16], in test [17], in [20], in test [18] and in test [19] was inactive.
Consider `Nc1nc(=S)c2[nH]cnc2[nH]1`, for which the outcome in test [1], in test [2], in test [3], in test [4], in test [6] and in test [7] was inactive. The outcome in test [8], in test [9], in test [10], in test [13], in [14] and in test [15] was inactive. For the same compound, the result in test [16], in test [17], in test [20], in test [18] and in test [19] was inactive. Besides, the AC50 in [5] was 98.1 µM (active).
On to `CC1=C(C)S(=O)(=O)CCS1(=O)=O`, for which, in test [1], the AC50 is 100 µM (active). The result in test [2], in test [3], in test [4], in test [5], in test [6] and in test [7] was inactive. For the same compound, the compound was classed as inactive in [8], in test [9], in [10], in [13], in test [14] and in test [15]. Also, the compound was classed as inactive in test [16], in [17], in test [20], in [18] and in test [19].
Take `CN(C)C(=O)NC1(c2ccccc2)CCN(CCC[C@]2(c3ccc(Cl)c(Cl)c3)CCCN(C(=O)c3ccccc3)C2)CC1`: the AC50 was 4.17 µM (active) in [1], 2.75 µM (active) in test [3], 4.21 µM (active) in test [11] and 4.19 µM (active) in test [18]. Moreover, the compound was called inactive in test [2], in [4], in test [5], in test [6], in test [7] and in test [8]. Further, the compound was called inactive in [9], in test [10], in [13], in [14], in test [15] and in test [16]. The call in [17], in [20] and in test [19] was inactive.
In the case of `Cc1ccc(C(C)(C)C)c(O)c1`, the result in test [1], in test [2], in test [4], in test [7], in test [8] and in test [9] was inactive. Besides, the compound was classed as inactive in test [10], in test [11], in test [14], in [15], in [16] and in test [17]. Also, the outcome in test [20] was inactive. The AC50 in test [3] is 158 µM (active); in [5], 25.1 µM (active); in test [6] it was 63.7 µM (active); in [13] it was 138 µM (active); in test [18], 145 µM (active); in test [19] it was 150 µM (active).

The AC50 is the midpoint of the concentration-response curve, whichever way the signal moves.
